Measured values from PubChem BioAssay (EPA / NIEHS).
Activity calls are given as the source filed them. How the source made its calls: active means hit-call score of the fitted dose curve at least 0.9, where 1 is the maximum; inactive means score below 0.9.

What was measured:
[1] = read-out: Vascular cell adhesion molecule 1 (VCAM1), VCAM1 (gene 7412); assay: BSK_4H_VCAM1: BioMAP Diversity Plus: 4H Assay for Vascular cell adhesion molecule 1 (VCAM1) Biomarker Activity (AID 2283033); conditions: primary human endothelial cells (HUVEC); actives raise or lower the signal
How it was run: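 ELISA read-out of VCAM-1 on human umbilical vein endothelium 24 hours after chemical dosing; gain or loss of signal was fitted relative to DMSO, with sulforhodamine B staining of parallel cultures flagging overt cytotoxicity.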

[2] = read-out: Interferon-gamma inducible Protein 10 (IP10), CXCL10 (gene 3627); assay: BSK_BE3C_IP10: BioMAP Diversity Plus: BE3C Assay for Interferon-gamma inducible Protein 10 (IP10) Biomarker Activity (AID 2283034); conditions: primary human bronchial epithelial cells; actives raise or lower the signal
How it was run: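 Chemical is dosed onto human lung bronchial epithelial primary cells, cultures are incubated 24 h, and IP-10 is then quantified by ELISA. Gain or loss of signal is fitted in both directions relative to DMSO.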

[3] = read-out: Monokine induced gamma interferon (MIG), CXCL9 (gene 4283); assay: BSK_BE3C_MIG: BioMAP Diversity Plus: BE3C Assay for Monokine induced gamma interferon (MIG) Biomarker Activity (AID 2283035); conditions: primary human bronchial epithelial cells; actives raise or lower the signal;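 further: MIG protein measured by ELISA in BE3C cultures after 24 h of dosing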
How it was run: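 MIG level was determined by ELISA after 24 h chemical treatment of primary human bronchial epithelial cells. Values were fitted bidirectionally with DMSO as the negative control and activity baseline.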

[4] = read-out: Transforming growth factor beta 1 (TGFb1), TGFB1 (gene 7040); assay: BSK_BE3C_TGFb1: BioMAP Diversity Plus: BE3C Assay for Transforming growth factor beta 1 (TGFb1) Biomarker Activity (AID 2283036;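 further: TGF-b1 protein level measured by ELISA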); conditions: primary human bronchial epithelial cells; actives raise or lower the signal
How it was run: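 Primary human lung bronchial epithelial cells; compound exposure 24 h; TGF-b1 by ELISA; bidirectional fit, DMSO baseline. Parallel SRB total-protein staining for cytotoxicity.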

[5] = read-out: Plasminogen activator inhibitor-1 (PAI1), SERPINE1 (gene 5054); assay: BSK_BE3C_PAI1: BioMAP Diversity Plus: BE3C Assay for Plasminogen activator inhibitor-1 (PAI1) Biomarker Activity (AID 2283037); conditions: primary human bronchial epithelial cells; actives raise or lower the signal
How it was run: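 Primary human lung bronchial epithelial cells; chemical dosing; 24 h; PAI-1 measured by ELISA; bidirectional fit referenced to DMSO as negative control.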

[6] = read-out: urokinase plasminogen activator (uPA), PLAU (gene 5328); assay: BSK_BE3C_uPA: BioMAP Diversity Plus: BE3C Assay for urokinase plasminogen activator (uPA) Biomarker Activity (AID 2283038); conditions: primary human bronchial epithelial cells; actives raise or lower the signal;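 further: uPA protein level quantified by ELISA in cell cultures; uPA read one day after compound addition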
How it was run: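 Measured by ELISA: uPA from human primary bronchial epithelial cells 24 h after chemical treatment. Values derive from bidirectional curve fitting with DMSO serving as negative control. Total protein by SRB staining in parallel wells flagged overt cytotoxicity.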

[7] = read-out: Urokinase-type plasminogen activator receptor (uPAR), PLAUR (gene 5329); assay: BSK_BE3C_uPAR: BioMAP Diversity Plus: BE3C Assay for Urokinase-type plasminogen activator receptor (uPAR) Biomarker Activity (AID 2283039); conditions: primary human bronchial epithelial cells; actives raise or lower the signal
How it was run: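 Human bronchial epithelial primary cells; chemical exposure 24 h; uPAR by ELISA; bidirectional fit vs DMSO control.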

[8] = read-out: Interleukin-6 (IL6), IL6 (gene 3569); assay: BSK_CASM3C_IL6: BioMAP Diversity Plus: CASM3C Assay for Interleukin-6 (IL6) Biomarker Activity for (AID 2283040); conditions: primary human coronary artery smooth muscle cells; actives raise or lower the signal
[9] = read-out: Tissue plasminogen activator (tPA), PLAT (gene 5327); assay: BSK_BE3C_tPA: BioMAP Diversity Plus: BE3C Assay for Tissue plasminogen activator (tPA) Biomarker Activity (AID 2283041); conditions: primary human bronchial epithelial cells; actives raise or lower the signal;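 further: tPA level quantified by ELISA one day after compound addition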
How it was run: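 Primary human lung bronchial epithelial cultures receive test chemical; after 24 h, tPA is quantified by ELISA, and gain or loss of signal is fitted bidirectionally relative to DMSO baseline.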

[10] = read-out: Interleukin-8 (IL8), CXCL8 (gene 3576); assay: BSK_CASM3C_IL8: BioMAP Diversity Plus: CASM3C Assay for Interleukin-8 (IL8) Biomarker Activity (AID 2283042); conditions: primary human coronary artery smooth muscle cells; actives raise or lower the signal;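 further: IL-8 protein level quantified by ELISA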
[11] = read-out: Human Leukocyte Antigen - DR isotype (HLADR), HLA-DRA (gene 3122); assay: BSK_CASM3C_HLADR: BioMAP Diversity Plus: CASM3C Assay for Human Leukocyte Antigen - DR isotype (HLADR) Biomarker Activity (AID 2283043); conditions: primary human coronary artery smooth muscle cells; actives raise or lower the signal;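 further: cell-surface HLA-DR protein level quantified by ELISA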
[12] = read-out: Macrophage colony-stimulating factor (MCSF), CSF1 (gene 1435); assay: BSK_CASM3C_MCSF: BioMAP Diversity Plus: CASM3C Assay for Macrophage colony-stimulating factor (MCSF) Biomarker Activity (AID 2283044); conditions: primary human coronary artery smooth muscle cells; actives raise or lower the signal;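 further: M-CSF protein amount quantified by ELISA after 24 h exposure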
[13] = read-out: Low-density lipoprotein receptor (LDLR), LDLR (gene 3949); assay: BSK_CASM3C_LDLR: BioMAP Diversity Plus: CASM3C Assay for Low-density lipoprotein receptor (LDLR) Biomarker Activity (AID 2283045); conditions: primary human coronary artery smooth muscle cells; actives raise or lower the signal;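 further: LDLR protein level on the cell surface quantified by ELISA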
[14] = read-out: Monocyte Chemoattractant Protein-1 (MCP1), CCL2 (gene 6347); assay: BSK_CASM3C_MCP1: BioMAP Diversity Plus: CASM3C Assay for Monocyte Chemoattractant Protein-1 (MCP1) Biomarker Activity (AID 2283046); conditions: primary human coronary artery smooth muscle cells; actives raise or lower the signal;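 further: MCP-1 level quantified by ELISA 24 h after dosing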
[15] = BSK_CASM3C_Proliferation: Cell Proliferation Assessment in the BioMAP Diversity Plus: CASM3C Assay (AID 2283047); conditions: primary human coronary artery smooth muscle cells;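 further: sulforhodamine B total protein stain as relative cell number at 560 nm; sub-confluent cells exposed 48 h before staining; fitted both ways against DMSO so gain or loss of cell number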
[16] = read-out: Monokine induced gamma interferon (MIG), CXCL9 (gene 4283); assay: BSK_CASM3C_MIG: BioMAP Diversity Plus: CASM3C Assay for Monokine induced gamma interferon (MIG) Biomarker Activity (AID 2283048); conditions: primary human coronary artery smooth muscle cells; actives raise or lower the signal;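 further: MIG protein level measured by ELISA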
[17] = read-out: serum amyloid A (SAA), SAA1 (gene 6288); assay: BSK_CASM3C_SAA: BioMAP Diversity Plus: CASM3C Assay for serum amyloid A (SAA) Biomarker Activity (AID 2283049); conditions: primary human coronary artery smooth muscle cells; actives raise or lower the signal;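 further: SAA protein level quantified by ELISA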
[18] = BSK_CASM3C_SRB: Viability Assessment in the BioMAP Diversity Plus: CASM3C Assay (AID 2283050); conditions: primary human coronary artery smooth muscle cells;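 further: total protein by SRB staining as cytotoxicity measure in parallel cultures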
[19] = read-out: Thrombomodulin, THBD (gene 7056); assay: BSK_CASM3C_Thrombomodulin: BioMAP Diversity Plus: CASM3C Assay for Thrombomodulin Biomarker Activity (AID 2283051); conditions: primary human coronary artery smooth muscle cells; actives raise or lower the signal;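 further: thrombomodulin protein level measured by ELISA 24 h after dosing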
[20] = read-out: Tissue Factor, F3 (gene 2152); assay: BSK_CASM3C_TissueFactor: BioMAP Diversity Plus: CASM3C Assay for Tissue Factor Biomarker Activity (AID 2283052); conditions: primary human coronary artery smooth muscle cells; actives raise or lower the signal;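 further: cell surface tissue factor protein level read by ELISA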

Measured: AC50

CCCCOC(=O)C(C)Oc1ccc(Oc2ccc(C(F)(F)F)cn2)cc1 (stereo not given)
inactive: all assays above

CC(=O)S[C@@H]1CC2=CC(=O)CC[C@]2(C)[C@H]2CC[C@@]3(C)[C@@H](CC[C@@]34CCC(=O)O4)[C@H]12
active: [1] 34.3 µM | [2] 30.9 µM | [10] 23.6 µM | [11] 27.3 µM | [14] 20 µM | [15] 31.4 µM
inactive: all other assays above

CCOC(=O)COc1cc(-n2ncc(C(F)(F)F)c(C)c2=O)c(F)cc1Cl
active: [7] 0.459 µM
inactive: all other assays above

O=C(O)C1(C(=O)Nc2ccc(Cl)cc2Cl)CC1
active: [2] 23.8 µM
inactive: all other assays above
